Data: PubChem BioAssay (EPA / NIEHS)
Inconclusive results are not listed. Calls of active or inactive are those of the source. How the source made its calls: active means hit-call score of the fitted dose curve at least 0.9, where 1 is the maximum; inconclusive means response in the unintended direction; inactive means score below 0.9.

experiment: ATG_M_19_TRANS: Attagene TRANS-FACTORIAL HepG2 Assay for M19 Transcription Factor (Internal Marker) (AID 2282974); details: HepG2 Attagene TRANS-FACTORIAL M19 internal marker reporter
Experimental: ATG_TRANS is a cell-based, multiplexed-readout assay that uses HepG2, a human liver cell line, with measurements taken at 24 hours after chemical dosing in a 24-well plate.ATG_M_19_TRANS is one of 30 assay component(s) measured or calculated from the ATG_TRANS assay. It is designed to make measurements of mRNA induction, a form of inducible reporter, as detected with fluorescence intensity signals by Reverse transcription polymerase chain reaction (RT-PCR) and Capillary electrophoresis technology.Data from the assay component ATG_M_19_TRANS was analyzed into 1 assay endpoint. This assay endpoint, ATG_M_19_TRANS, was analyzed in the positive analysis fitting direction relative to DMSO as the negative control and baseline of activity. Using a type of inducible reporter, measures of mRNA for gain-of-signal activity can be used to understand the background control at the transcription factor-level as they relate to the gene . Furthermore, this assay endpoint can be referred to as a secondary readout, because this assay has produced multiple assay endpoints where this one serves a background control function. To generalize the intended target to other relatable targets, this assay endpoint is annotated to the background measurement intended target family, where the subfamily is internal marker.
Human liver HepG2 cells are transiently transfected with multiple reporter transcription units (MRTUs) in 6-well plates using FuGene 6 reagent (Roche; 3 ml FuGene/1 mg DNA). The MRTU constructs are regulated by a cis-regulating element (promoter). […] A major difference between the CIS and TRANS system is that in CIS activities of endogenous TFs are measured, whereas the TRANS assay evaluates changes in activities of exogenous, chimeric NR-Gal4 proteins. […] At the end of 24 hour incubation, total RNA was isolated using TriZol reagent (Invitrogen). The isolated RNA is then reverse-transcribed using oligo(dT) primer and Mo-MLV reverse transcriptase (Invitrogen) with DNAse I (Ambion) treatment for 30 min. The one-tenth of the produced cDNA was amplified by PCR using Taq DNA polymerase (Invitrogen) and two reporter sequence-specific primers. The PCR products were fluorescently labeled by primer extension with 6-arboxyfluorescein (6-FAM) 5'-labeled reporter sequence-specific primer (2 min at 95 C, 20 s at 68 C and 10 min at 72 C) and these products were digested with 5U of HpaI (New England Biolabs) for 2h at 37 C. The fragments were purified using Qiaquick PCR columns (Qiagen), analyzed on an ABI 3130xL genetic analyzer (Applied Biosystems) with peak positions identified by using a set of X-rhodamine (ROX)-labeled MapMarker1000 molecular weight standards (BioVentures). The raw capillary electrophoresis data was processed using Attagraph software (Attagene).

SMILES	outcome
CCC(C)c1ccc(O)cc1 (stereo not given)	inactive
CCCCCCCCOC(=O)c1ccc(C(=O)OCCCCCCCC)c(C(=O)OCCCCCCCC)c1	inactive
COP(=S)(OC)SCN1C(=O)c2ccccc2C1=O	inactive
[Cl-].[Cl-].[Hg+2]	inactive
Cc1cc(N=Nc2ccccc2C)ccc1N	inactive
CC(C)(C)C(O)(CCc1ccc(Cl)cc1)Cn1cncn1 (stereo not given)	inactive
O=C(Nc1ccccc1)c1ccccc1I	inactive
Cc1ccc(N)cc1	inactive
C[C@]12C=CC3=C4CCC(=O)C=C4CC[C@H]3[C@@H]1CC[C@@H]2O	inactive
Nc1ccc(N=Nc2ccccc2)cc1	inactive
CCCCCCCCn1sccc1=O	inactive
C[N+](C)(C)CC1CO1 (stereo not given)	inactive
Clc1ccc(C(c2ccc(Cl)cc2)C(Cl)Cl)cc1	inactive
ClC1=C(Cl)[C@]2(Cl)[C@H]3[C@H]([C@@H]4C=C[C@H]3C4)[C@@]1(Cl)C2(Cl)Cl	inactive
O=Cc1ccco1	inactive
N#CC(Br)(Br)C(N)=O	inactive
OCCOCCO	inactive
Nc1ccc([N+](=O)[O-])cc1	inactive
c1ccc(C2CO2)cc1 (stereo not given)	inactive
CC(C)(O)c1cnn2c(-c3ccc(F)c(-c4c(F)cccc4C#N)c3)cnc2n1	inactive

SMILES	outcome
Oc1ccc2ccc3cccc4ccc1c2c34	inactive
ClCCOCCCl	inactive
O=[N+]([O-])c1ccc(Oc2ccc(Cl)cc2Cl)cc1	inactive
c1ccc(NNc2ccccc2)cc1	inactive
CN(C)c1ccc(C(=O)c2ccc(N(C)C)cc2)cc1	inactive
CCCCC(CC)COC(=O)c1ccc(C(=O)OCC(CC)CCCC)c(C(=O)OCC(CC)CCCC)c1 (stereo not given)	inactive
CC(C)COC(=O)c1ccccc1C(=O)OCC(C)C	inactive
COC(=O)c1ccccc1N	inactive
CCC12COCN1COC2	inactive
CNC(=O)Oc1cccc2c1OC(C)(C)C2	inactive
CCCCOC(=O)c1ccccc1C(=O)OCc1ccccc1	inactive
CCNS(=O)(=O)C(F)(F)C(F)(F)C(F)(F)C(F)(F)C(F)(F)C(F)(F)C(F)(F)C(F)(F)F	inactive
Nc1ccc(Cc2ccc(N)cc2)cc1	inactive
CCOC(=O)[C@]1(c2ccccc2)Oc2ccccc2[C@@H]1N	inactive
CC(C)N(Cc1ccccc1)C(=O)C(C)(C)C	inactive
CCC[CH2][Sn]([Cl])([CH2]CCC)[CH2]CCC	inactive
CS(=O)(=O)NC(=O)c1cc(Oc2ccc(C(F)(F)F)cc2Cl)ccc1[N+](=O)[O-]	inactive
Clc1ccc(C(c2ccc(Cl)cc2)C(Cl)(Cl)Cl)cc1	inactive
O=P(OCCCl)(OCCCl)OCCCl	inactive
[O-][Cl+]O	inactive
